Screening data as filed in PubChem.
Shown are actives, neighbours in structure and some others; about 4.4% of the full set was active somewhere.
TRHR enhancer – TRH receptor (human) allosteric enhancement | P34981 | TRHR cells, fluo-8 calcium fluorescence, EC20 TRH enhancement | enhancement, % at 2 µM | hit rate 0.66% among 360,000; in the data active means enhancement above about 30%; further: 0% is about no effect
Target sequence (P34981 whole entry, looked up): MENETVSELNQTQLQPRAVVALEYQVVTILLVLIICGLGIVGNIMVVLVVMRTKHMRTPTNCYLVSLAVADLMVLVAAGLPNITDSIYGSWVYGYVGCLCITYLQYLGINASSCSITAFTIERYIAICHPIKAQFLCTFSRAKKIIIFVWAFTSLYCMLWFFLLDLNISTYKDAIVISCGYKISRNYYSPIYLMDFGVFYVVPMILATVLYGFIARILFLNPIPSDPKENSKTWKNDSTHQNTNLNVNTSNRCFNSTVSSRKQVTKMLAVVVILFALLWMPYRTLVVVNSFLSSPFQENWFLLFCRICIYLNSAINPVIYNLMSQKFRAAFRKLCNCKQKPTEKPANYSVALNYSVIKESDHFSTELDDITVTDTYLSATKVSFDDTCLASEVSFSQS
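TRHR-expressing cells loaded with fluo-8 calcium dye were read kinetically (ex 480/em 530) during compound addition, then stimulated with an EC20 of TRH (10 nM final). Enhancement of the Gq-mediated intracellular calcium response was scored.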
D1 agonist – human D1 receptor agonism | P21728 | HEK293 T-REx D1 cells, calcium flux, agonist mode | activation, % at 2 µM | hit rate 1% among 360,000 | AID 504660; further: 0% is about no effect
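Agonism was scored from calcium flux recorded over 180 s (1 read/s) after pintool compound addition, following a 10-cycle baseline. Cells were inducible force-coupled HEK293 TREx D1, plated overnight at 30 C and loaded with no-wash calcium dye.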
D1 antag – antagonists of human D1 dopamine receptor; P21728; HEK293 TREx D1 cells, calcium flux, dopamine EC80; stronger effect = lower value; activity change, negative = inhibition, % at 10 µM; hit rate 3.2% among 360,000; in the data active means activity change below about -30%; further: on the % scale 0 is the no-effect control and ±100 the full control effect
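Compound effects on dopamine-evoked calcium signalling were measured in tetracycline-induced HEK293 Trex D1 cells. Dopamine at EC80 followed a 180 s compound pre-read, and fluorescence was tracked kinetically for 180 s more.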
D1 potentiator – human D1 dopamine receptor positive modulation | HEK293 TREx D1 cells, calcium flux, dopamine EC20 potentiation | potentiation, % at 10 µM | hit rate 0.036% among 360,000; in the data active means potentiation above about 30%; further: 0% is about no effect
USP1-UAF1 inh – USP1/UAF1 (human) deubiquitinase inhibition; recombinant USP1/UAF1, Ub-Rhodamine cleavage fluorescence; AID 743255; hit rate 0.23% among 390,000; Potency, µM (highest dose often 57.1 µM), inactives show top-dose activity change, negative = inhibition, most hits filed as inhibitors; O94782; active means well fitted inhibition curve with a large enough effect; inconclusive means small, poorly fitted or top-dose-only effect; inactive means no such curve, though single readings can be large or run the other way; further: potency means the concentration at half of the fitted maximal effect; on the % scale 0 is the no-effect control and ±100 the full control effect; nearly all actives have a fitted effect of over 60% in size
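High-throughput fluorogenic screen: 1nM USP1/UAF1 complex, Ub-Rho substrate 150nM final, 50mM HEPES pH 7.8 with 0.5mM EDTA, 0.1 mg/ml BSA, 1mM TCEP and 0.01% Tween-20.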
TRHR ag – TRH receptor (human) agonism. P34981. TRHR cells, calcium flux fluo-8, FDSS agonist mode. activation, % at 2 µM. hit rate 0.18% among 360,000; further: 0% is about no effect
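In this calcium-flux screen, cells bearing human TRHR are dye-loaded with fluo-8, baselined for 10 cycles, then exposed to library compounds; positive kinetic calcium responses during the agonist phase mark hits, with TRH as control.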
The depositor's hits bear a star; ? = inconclusive; . = not tested or not shown. Unless noted, no stated cut-off is given here; in the data, active means activation above about 30%; inactive means the rest.

SMILES	TRHR enhancer	D1 agonist	D1 antag	D1 potentiator	USP1-UAF1 inh	TRHR ag
CCCCNC(=O)C(CC)Sc1nnc(-c2ccc(OC)c(OC)c2)c(-c2ccc(OC)c(OC)c2)n1 (configuration not stated)	-5.5	1.4	-15.2	-0.8	?	-1.0
CN(Cc1ccccc1)C(=O)COC(=O)c1ccccc1NS(=O)(=O)c1cccc(N)c1	9.7	5.6	-31.7*	-6.4	-17.2%	-1.0
O=C(Cc1c(F)c(F)c(F)c(F)c1F)Nc1nc(-c2ccccc2)cs1	-3.9	35.9*	-1.6	-11.9	-16.1%	1.8
Cc1cc(C)cc(-n2c(C)cc(/C=N/NC(=O)CSc3ncccn3)c2C)c1	-0.7	44.1*	14.2	6.5	-3.3%	0.1
O=c1[nH]c2ccc(NCc3ccc(-c4cccc(Cl)c4)o3)cc2[nH]1	4.2	36.9*	-22.0	-1.3	-4.8%	-2.6
CCCOC(=O)c1c(NC(=O)c2nc3ncccn3n2)sc(C(=O)OCC)c1C	-2.6	0.2	-3.8	-7.2	-6.1%	-0.8
CC1CCC(N2CC(=O)N(C3CCCC3)C(c3ccc(Cl)cc3)C2=O)CC1 (configuration not stated)	31.0*	-0.7	14.4	-0.6	-3.6%	-0.2
COc1cccc(NC(=O)Cn2nnc(C(=O)Nc3ccccc3)c2N)c1	-4.6	1.9	5.8	-6.0	-14.1%	-0.1
Cc1ccc(-n2c3c(cc(C(=O)Nc4ccccc4C(N)=O)c2=O)C(=O)CC(C)(C)C3)cc1	-3.7	0.4	4.6	0.6	-10.0%	1.0
CCc1nn2c(=O)cc(COC(=O)c3ccco3)nc2s1	-1.7	2.4	9.3	-3.1	-2.1%	0.4
COc1ccc(N2CC(NC(=O)COc3ccc4ccccc4c3)CC2=O)cc1 (configuration not stated)	-1.6	7.6	.	-2.9	?	-0.3
O=C(NCc1ccc2c(c1)CCN2C(=O)c1ccncc1)c1ccccc1F	7.0	11.5	-1.1	0.7	?	-0.6
COc1ccc(Cl)cc1NC(=O)c1nn(-c2ccc(C)cc2)c(=O)n(C)c1=O	2.7	-0.3	2.2	-0.8	-10.0%	0.2
O=C(c1ccc(COc2ccccc2Br)cc1)N1CCCCCC1	-9.6	18.3	-36.7*	-10.4	-7.3%	0.2
Cc1ccc(N2CCN(S(=O)(=O)N3CCCCC3)CC2)cc1Cl	1.8	1.9	-2.3	-3.0	-12.5%	-0.1
Cc1cc(/C=N/NC(=O)CC#N)c(C)n1-c1ccc([N+](=O)[O-])cc1	-2.1	0.4	-37.1*	-17.4	-13.4%	-0.6
CC(=O)Nc1ccc(NC(=O)COc2ccc3c(c2)CCC3)cc1	2.4	1.7	-35.3*	4.8	-4.4%	-1.0
CC(=O)c1ccc(S(=O)(=O)N2CCN(c3nc(-c4cccnc4)nc4ccccc34)CC2)cc1	34.8*	5.3	0.7	.	-22.9%	0.6
OCCN1CCN(CC(O)COc2ccc(C34CC5CC(CC(C5)C3)C4)cc2)CC1 (configuration not stated)	-2.2	63.0*	-41.8*	-3.0	-6.0%	3.6
Cc1ccc(NC(=O)c2sc3nc[nH]c(=O)c3c2C)cc1Cl	10.6	1.2	0.8	-1.4	8.2%	0.6
Cc1nn2c(N3CCN(CCO)CC3)c3c(nc2c1-c1ccccc1)CCCC3	-7.8	9.5	-65.8*	-2.0	-1.0%	-0.8
CCOC(=O)c1cc2c(=O)n3ccccc3nc2n(CC(C)C)c1=NC(=O)C(C)(C)Oc1ccc(Cl)cc1	-6.7	-0.7	6.1	0.1	-5.3%	0.1
CC(C)c1ccc(N(CC(=O)NCc2ccco2)C(=O)CCC(=O)Nc2ccccn2)cc1	39.2*	-3.0	23.3	-2.3	-15.7%	-0.2
C=CCC(NCc1ccccc1)c1ccco1 (configuration not stated)	2.7	0.7	-56.8*	-12.7	3.9%	-0.3
Cc1cccc(S(=O)(=O)c2cn(C)c3cc(N4CCN(c5ccc(F)cc5)CC4)c(F)cc3c2=O)c1	-0.1	-0.5	-0.4	1.4	-13.0%	0.1
SMILES	TRHR enhancer	D1 agonist	D1 antag	D1 potentiator	USP1-UAF1 inh	TRHR ag
CCOC(=O)C1CCCN(CCC(=O)Nc2cc(C)cc(C)c2)C1 (configuration not stated)	-4.5	1.1	-2.9	-2.3	-21.2%	-0.5
Cc1nc([N+](=O)[O-])cn1Cc1cccc([N+](=O)[O-])c1	1.8	3.2	-31.3*	-6.4	-11.3%	1.1
COc1ccc2c(c1)O[C@H](c1ccc3c(c1)OCO3)[C@@H](OC(=O)N[C@H]1CCCc3ccccc31)C2=O	0.1	-2.2	-57.3*	-10.2	-22.5%	0.7
Cc1ccccc1NC(=O)Cn1c(=O)n(Cc2ccccc2)c(=O)c2sc3ccccc3c21	0.1	-0.7	-37.4*	1.3	-14.5%	1.0
COc1cccc(N=Nc2c(N)[nH]n3c(=O)cc(-c4ccccc4)nc23)c1	6.9	2.1	-39.7*	-4.8	-26.1%	0.1
CCCCN(CC)CCCNC(=O)C1CCCN(c2ncnc3c2nc2n3CCCCC2)C1 (configuration not stated)	1.5	-1.2	-1.0	-0.5	-15.8%	0.0
COc1cccc(C2C=C(c3ccc(Br)s3)Nc3ncnn32)c1OC (configuration not stated)	0.3	48.4*	-10.1	-1.3	-10.6%	32.8*
CCCCNC(=O)CCCn1c(=O)c2ccccc2n(Cc2ccc(Cl)cc2)c1=O	7.6	-0.3	-3.9	1.9	-16.4%	-0.8
Cc1ccc(Nc2nc(N)c([N+](=O)[O-])c(N3CCOCC3)n2)cc1	12.0	2.7	-10.1	0.8	-16.2%	0.3
CC(=O)Nc1ccc(S(=O)(=O)N2CCN(S(=O)(=O)c3ccc(NC(C)=O)cc3)CC2)cc1	5.2	0.3	0.9	-0.8	-7.9%	0.4
Cc1cn2c(=O)cc(COC(=O)c3cccc(NC(=O)c4ccc(C(C)(C)C)cc4)c3)nc2s1	-1.5	1.6	-2.6	-0.4	?	0.2
COc1ccc(C(=O)NCc2ccc3c(c2)CCN3C(=O)c2ccccc2)cc1	0.2	0.0	-3.4	0.8	-4.9%	-0.6
Cc1cccc(N2CCN(CC(O)COc3ccccc3Cl)CC2)c1 (configuration not stated)	2.2	15.4	-33.2*	-9.2	-2.5%	0.4
CCN(CCCc1ccccc1)CCCc1ccccc1	-7.6	21.7	-18.8	-5.0	14.2%	0.1
O=C1c2cccc3c(N4CCCCC4)ccc(c23)C(=O)N1c1ccccn1	14.0	154.0*	-26.7	-5.8	-22.1%	156.5*
CNc1snc(C)c1C(=O)OCC(=O)N(C)Cc1ccccc1	10.6	14.0	-43.0*	-6.8	-20.9%	0.3
CCc1cccc(NC(=O)CSc2ncc3c(n2)-c2ccc(Cl)cc2N(Cc2ccccc2)S3(=O)=O)c1	5.5	5.7	-8.2	4.2	-8.0%	-0.5
